This is part of a sample that, as a whole, favours compounds with a hit. Of some 83,000 tested, about 20% had one in any assay.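 Method: cells in 96-well plates; compound added at one concentration; 48 h incubation; percent growth measured; values under 10 scored active.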 A number with no mark means an inactive call. Active and inactive are the calls of the source.
Experiments:
Test in all cases: NCI-60 one-dose screen, 48 h (100 = growth as untreated, 0 = no growth, -100 = all killed)
Settings in all cases: 10 µM unless noted
[1] = tested on: NCI-H23 lung
[2] = tested on: NCI-H226 lung
[3] = tested on: NCI-H322M lung
[4] = tested on: HOP-62 NSCLC
[5] = tested on: NCI-H460 lung
[6] = tested on: NCI-H522 lung
[7] = tested on: A549/ATCC NSCLC
[8] = tested on: 786-0 renal
[9] = tested on: COLO 205 colon
[10] = tested on: DU-145 prostate
[11] = tested on: K-562 leukemia
[12] = tested on: MALME-3M melanoma
[13] = tested on: MDA-MB-231 breast
[14] = tested on: RXF 393 renal
[15] = tested on: SF-268 CNS
[16] = tested on: SF-295 CNS
[17] = tested on: SF-539 CNS
[18] = tested on: UACC-257 melanoma
[19] = tested on: M14 melanoma

Structure (SMILES) | growth [1] | growth [2] | growth [3] | growth [4] | growth [5] | growth [6] | growth [7] | growth [8] | growth [9] | growth [10] | growth [11] | growth [12] | growth [13] | growth [14] | growth [15] | growth [16] | growth [17] | growth [18] | growth [19]
CC(C)CCC(=O)[C@@H](C)[C@H]1[C@@H](OC2OCC(O)C(O)C2NS(C)(=O)=O)C[C@H]2[C@@H]3CC=C4C[C@@H](O)CC[C@]4(C)[C@H]3CC[C@]12C (stereo partly drawn) | 56.8% | 52.4% | 68.5% | 8.62% (active) | 12.1% | 20.7% | 33.4% | -32% (active) | -0.62% (active) | 49% | 2.65% (active) | 8.83% (active) | 43.8% | -65.1% (active) | 9.17% (active) | -60.9% (active) | -41.2% (active) | -42.8% (active) | -53.1% (active)
O/N=C/c1ccncc1 | 101% | 107% | 110% | 104% | 106% | 83.7% | 96.5% | 109% | 108% | 103% | 106% | 98.7% | 118% | 122% | 111% | 96% | 115% | 100% | 115%
NC(=S)N1N=C(c2ccc(Cl)cc2)CC1c1cc2ccccc2[nH]c1=O (stereo not drawn) | 105% | 113% | 97.2% | 102% | 108% | 84.2% | 110% | 98% | 115% | 118% | 112% | 93.8% | 109% | 123% | 112% | 108% | 106% | 111% | 111%
CCOC(=O)C1C(=O)C=C(c2cc(OC)c(OC)c(OC)c2)CC1c1sc(N(C)Cc2ccccc2)nc1Cl (stereo not drawn) | 87.3% | 74.1% | 83.2% | 78.3% | 86.3% | 67% | 71.6% | 85.9% | 97.1% | 106% | 66.4% | 104% | 82.9% | 81.5% | 73.6% | 89.3% | 95.6% | 90.4% | 92%
NC(=O)c1ccc[n+](Cc2ccccc2)c1 | 96.1% | 102% | 104% | 127% | 108% | 99.3% | 94.3% | 109% | 112% | 101% | 113% | 75.4% | 105% | 97.6% | 107% | 109% | 96.7% | 95.3% | 96.3%
Nc1nc(NC2CC2)cc(-c2cccc(Cl)c2Cl)n1 | 71.7% | 92.3% | 101% | 47.1% | 27.6% | 3.95% (active) | 32.6% | 69.2% | 44.1% | 78.3% | 18.9% | 64.4% | 66.8% | 73.3% | 67.6% | 55.7% | 55.7% | 49.8% | 18.3%
Oc1ccc(-c2nc3ccccc3s2)cc1CN(Cc1ccccn1)Cc1ccccn1 | 17.5% | 5.38% (active) | 9.63% (active) | 10.9% | 2.66% (active) | -7.33% (active) | 2.38% (active) | -3.75% (active) | 16% | 24.2% | 11.8% | 8.24% (active) | 25.3% | 40.5% | 17.7% | 13.5% | 3.91% (active) | -0.146% (active) | -29.7% (active)
CCC1=CC2CN(C1)Cc1c([nH]c3ccccc13)[C@@](C(=O)OC)(c1cc3c(cc1OC)N(C)[C@H]1[C@@](O)(C(=O)OC)[C@H](OC(C)=O)[C@]4(CC)C=CCN5CC[C@]31[C@@H]54)C2 (stereo partly drawn) | 3.64% (active) | -1.33% (active) | 70% | 19.8% | 3.4% (active) | -4.74% (active) | 11% | -8.81% (active) | -75% (active) | -30.1% (active) | 17% | 44.5% | 30.3% | 47.1% | 17.4% | 15.4% | 6.49% (active) | 59.1% | -36.8% (active)
COc1ccc(/C(C)=N/NC(=O)CSc2nc3ccccc3c(=O)n2CCc2ccc(S(N)(=O)=O)cc2)cc1 | 29.9% | 49% | 32.3% | -0.117% (active) | -29.5% (active) | 9.28% (active) | -26.9% (active) | -68.1% (active) | 33.5% | 1.74% (active) | 30.4% | -21.4% (active) | -10.9% (active) | 29.7% | 28.3% | 28.5% | 14.4% | 25.9% | 38.4%
COc1ccc2[nH]cc(C3(c4c[nH]c5ccc(OC)cc45)C(=O)Nc4ccc(F)cc43)c2c1 | 97% | 70% | 98.1% | 83.3% | 4.92% (active) | 78.5% | 75.3% | 82.6% | 72.9% | 81.2% | -16.5% (active) | 80.1% | 101% | 78.8% | 53.9% | 56.7% | 78.5% | 94% | 86.7%
COc1ccc(-c2cc(-c3ccc(OC)cc3)c3sc(=O)[nH]c3n2)cc1 | 98% | 71% | 82.3% | 70.5% | 94% | 69.1% | 78.4% | 79.3% | 107% | 107% | 94.2% | 109% | 87.6% | 77.7% | 92.6% | 96.8% | 81.8% | 104% | 109%
O=C(CCl)N1c2ccccc2Oc2ccc3ccccc3c21 | -48.4% (active) | 3.48% (active) | 91.4% | -16.6% (active) | 2.15% (active) | -83.1% (active) | 30% | -89.4% (active) | -94.2% (active) | -7.27% (active) | 2.96% (active) | -49% (active) | -26.8% (active) | -83.7% (active) | -39.3% (active) | -15.8% (active) | -80.1% (active) | 8.99% (active) | -70% (active)
N/C(=N\OC(=O)c1ccccc1)C(Cc1ccccc1)C(=O)NOC(=O)c1ccccc1 (stereo not drawn) | 46.6% | 95.1% | 89% | 1.55% (active) | 5.54% (active) | -53.7% (active) | -60.3% (active) | 48.7% | 69.3% | 16.2% | -6.89% (active) | 59.2% | 70.7% | 53.4% | 1.91% (active) | -14.7% (active) | 13.6% | 88.8% | 48.3%
CN(C)CC(=O)c1ccc2cc(Br)c3ccccc3c2c1 | 74.1% | 88.1% | 75.7% | 83.2% | 59.4% | 9.3% (active) | 51.5% | 47.4% | 74.1% | 77.8% | 38.5% | 106% | 76.4% | 72.2% | 77.6% | 82.8% | 79.5% | 66% | 77.2%
CC(C)=CC[C@@H]1CC2(CC=C(C)C)C(=O)C(OC3(C(=O)c4ccccc4)C(=O)C4(CC=C(C)C)C[C@@H](CC=C(C)C)C(C)(C)C(CC=C(C)C)(C4=O)C3=O)(C(=O)c3ccccc3)C(=O)C(CC=C(C)C)(C2=O)C1(C)C (stereo partly drawn) | 10.3% | -4.96% (active) | 3.49% (active) | 0.307% (active) | -9.89% (active) | -28.8% (active) | 6% (active) | 11.6% | -22.3% (active) | 2.13% (active) | 4.86% (active) | -28.8% (active) | -11.3% (active) | 4.28% (active) | 14.5% | -13.4% (active) | -18.5% (active) | -19.7% (active) | -2.59% (active)
CCCCCCCCCCCC1=NC(C)(C)CN1C(C)C | 49.8% | 89.1% | 97.7% | 54.6% | 50.4% | 43% | 61.1% | 54.5% | -53.7% (active) | 68.9% |  | 59.8% | 53.7% | 5.65% (active) | 71.9% | 62.6% | 55.6% | -9.06% (active) | -26.6% (active)

From PubChem BioAssay (NCI)
